Results on 15 compounds are retold here after ChEMBL document CHEMBL1961873, “Compounds: GSK PKIS; Assays: Nanosyn kinase panel” (2012).

In test [1] the target is Tyrosine-protein kinase Fyn (Homo sapiens) (UniProt P06241). The settings on record: at 1 µM.
Test [2] deals with Tyrosine-protein kinase HCK (Homo sapiens) (UniProt P08631). To be noted: at 0.1 µM.
The target is the same in test [3]. The settings on record: at 1 µM.
Test [4] addresses Insulin-like growth factor 1 receptor (Homo sapiens) (UniProt P08069). To be noted: at 0.1 µM.
The target is the same in test [5]. To be noted: at 1 µM.
Test [6] concerns the target Insulin receptor (Homo sapiens) (UniProt P06213). To be noted: at 0.1 µM.
Test [7] shares this target. To be noted: at 1 µM.
Test [8] concerns the target Insulin receptor-related protein (Homo sapiens) (UniProt P14616). The settings on record: at 0.1 µM.
Test [9] shares this target. To be noted: at 1 µM.
The target of test [10] is T1, Tyrosine-protein kinase ITK/TSK (Homo sapiens) (UniProt Q08881).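 Note: mean percent inhibition of ITK from the GSK PKIS screen.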
T1 sequence (whole entry): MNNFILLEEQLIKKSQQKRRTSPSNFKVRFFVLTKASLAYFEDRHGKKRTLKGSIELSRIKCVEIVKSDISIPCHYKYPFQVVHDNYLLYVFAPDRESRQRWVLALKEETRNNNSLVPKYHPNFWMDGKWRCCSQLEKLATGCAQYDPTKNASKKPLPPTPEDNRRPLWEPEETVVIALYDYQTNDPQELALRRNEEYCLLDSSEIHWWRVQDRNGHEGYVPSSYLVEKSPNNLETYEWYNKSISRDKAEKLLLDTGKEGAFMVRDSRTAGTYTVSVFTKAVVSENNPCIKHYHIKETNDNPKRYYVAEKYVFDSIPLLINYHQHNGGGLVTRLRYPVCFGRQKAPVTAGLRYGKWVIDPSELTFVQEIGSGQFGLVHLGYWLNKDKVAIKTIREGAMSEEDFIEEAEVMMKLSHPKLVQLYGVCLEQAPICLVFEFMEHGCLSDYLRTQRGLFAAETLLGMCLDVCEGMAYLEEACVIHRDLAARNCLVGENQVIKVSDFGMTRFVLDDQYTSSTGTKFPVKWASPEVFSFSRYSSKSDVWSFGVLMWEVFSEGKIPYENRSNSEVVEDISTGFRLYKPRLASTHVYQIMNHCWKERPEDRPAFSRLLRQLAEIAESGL
To be noted: at 0.1 µM.

Chain of Insulin receptor-related protein (Homo sapiens) (P14616 27-742 limits assumed): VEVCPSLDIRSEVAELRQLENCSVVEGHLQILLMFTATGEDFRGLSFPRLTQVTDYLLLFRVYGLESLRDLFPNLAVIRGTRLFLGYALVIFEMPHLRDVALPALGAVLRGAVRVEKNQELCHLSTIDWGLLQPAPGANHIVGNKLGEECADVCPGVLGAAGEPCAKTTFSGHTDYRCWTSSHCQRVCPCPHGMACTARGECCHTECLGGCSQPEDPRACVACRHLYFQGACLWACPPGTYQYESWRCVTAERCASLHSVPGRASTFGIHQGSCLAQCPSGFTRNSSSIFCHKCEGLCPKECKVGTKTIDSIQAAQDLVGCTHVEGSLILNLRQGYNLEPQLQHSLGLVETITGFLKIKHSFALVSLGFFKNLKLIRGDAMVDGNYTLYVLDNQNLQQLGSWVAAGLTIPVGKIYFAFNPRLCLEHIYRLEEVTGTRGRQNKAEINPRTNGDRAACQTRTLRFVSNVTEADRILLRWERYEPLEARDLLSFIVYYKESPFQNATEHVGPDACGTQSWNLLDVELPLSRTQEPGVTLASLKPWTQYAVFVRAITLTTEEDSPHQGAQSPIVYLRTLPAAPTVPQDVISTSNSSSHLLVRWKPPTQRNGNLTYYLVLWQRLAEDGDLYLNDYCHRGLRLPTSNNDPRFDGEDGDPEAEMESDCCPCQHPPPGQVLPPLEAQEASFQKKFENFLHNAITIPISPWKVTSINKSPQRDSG
Chain of Insulin receptor-related protein (Homo sapiens) (P14616 747-1297 limits assumed): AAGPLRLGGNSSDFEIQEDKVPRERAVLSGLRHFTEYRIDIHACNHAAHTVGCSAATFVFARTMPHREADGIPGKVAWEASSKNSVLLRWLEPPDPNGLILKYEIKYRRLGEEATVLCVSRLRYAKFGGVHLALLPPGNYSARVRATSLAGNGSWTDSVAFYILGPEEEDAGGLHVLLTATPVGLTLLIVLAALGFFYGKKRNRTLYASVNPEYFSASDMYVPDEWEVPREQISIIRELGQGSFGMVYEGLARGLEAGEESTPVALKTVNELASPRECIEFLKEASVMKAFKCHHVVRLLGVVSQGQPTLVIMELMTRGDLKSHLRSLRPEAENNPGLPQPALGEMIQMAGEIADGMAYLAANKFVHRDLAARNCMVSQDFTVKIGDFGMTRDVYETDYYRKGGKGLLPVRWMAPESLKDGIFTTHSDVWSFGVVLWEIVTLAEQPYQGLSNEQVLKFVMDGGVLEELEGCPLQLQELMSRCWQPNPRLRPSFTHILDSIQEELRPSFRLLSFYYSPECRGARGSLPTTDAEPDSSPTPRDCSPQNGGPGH
Chain of Insulin-like growth factor 1 receptor (Homo sapiens) (P08069 31-736 limits assumed): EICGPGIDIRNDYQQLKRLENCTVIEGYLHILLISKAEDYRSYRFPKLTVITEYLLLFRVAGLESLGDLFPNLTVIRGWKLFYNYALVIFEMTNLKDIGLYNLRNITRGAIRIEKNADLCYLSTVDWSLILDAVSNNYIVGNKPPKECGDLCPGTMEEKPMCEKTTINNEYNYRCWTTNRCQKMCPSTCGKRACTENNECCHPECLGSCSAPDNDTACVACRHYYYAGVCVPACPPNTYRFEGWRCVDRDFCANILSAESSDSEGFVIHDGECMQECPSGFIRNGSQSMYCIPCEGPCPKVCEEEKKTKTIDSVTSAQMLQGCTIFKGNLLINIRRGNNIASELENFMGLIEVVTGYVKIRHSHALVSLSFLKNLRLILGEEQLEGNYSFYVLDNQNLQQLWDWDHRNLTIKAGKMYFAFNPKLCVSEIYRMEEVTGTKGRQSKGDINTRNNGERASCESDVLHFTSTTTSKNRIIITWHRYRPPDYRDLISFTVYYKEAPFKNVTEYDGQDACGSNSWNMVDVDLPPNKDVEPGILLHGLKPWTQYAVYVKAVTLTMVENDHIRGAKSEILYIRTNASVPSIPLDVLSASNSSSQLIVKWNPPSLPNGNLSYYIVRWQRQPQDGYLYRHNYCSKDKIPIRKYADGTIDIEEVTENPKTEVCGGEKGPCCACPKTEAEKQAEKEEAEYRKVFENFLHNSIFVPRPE
Chain of Insulin-like growth factor 1 receptor (Homo sapiens) (P08069 741-1367 limits assumed): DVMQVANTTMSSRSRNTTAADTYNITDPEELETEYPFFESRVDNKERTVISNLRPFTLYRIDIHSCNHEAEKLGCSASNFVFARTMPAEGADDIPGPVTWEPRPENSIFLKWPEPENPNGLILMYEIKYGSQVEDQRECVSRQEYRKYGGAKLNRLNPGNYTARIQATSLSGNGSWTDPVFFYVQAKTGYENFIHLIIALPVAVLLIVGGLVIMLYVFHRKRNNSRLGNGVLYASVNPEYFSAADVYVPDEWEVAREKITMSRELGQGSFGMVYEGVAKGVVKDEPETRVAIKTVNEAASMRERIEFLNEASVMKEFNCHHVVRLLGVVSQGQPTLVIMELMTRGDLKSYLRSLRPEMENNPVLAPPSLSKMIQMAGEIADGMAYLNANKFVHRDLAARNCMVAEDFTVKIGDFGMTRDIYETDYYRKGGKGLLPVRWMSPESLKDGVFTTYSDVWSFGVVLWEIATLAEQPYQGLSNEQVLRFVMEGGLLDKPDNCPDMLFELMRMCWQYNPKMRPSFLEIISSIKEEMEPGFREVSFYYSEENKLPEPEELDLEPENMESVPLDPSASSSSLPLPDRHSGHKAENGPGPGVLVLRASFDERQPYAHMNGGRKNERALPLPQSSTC
Chain of Insulin receptor (Homo sapiens) (P06213 28-758 limits assumed): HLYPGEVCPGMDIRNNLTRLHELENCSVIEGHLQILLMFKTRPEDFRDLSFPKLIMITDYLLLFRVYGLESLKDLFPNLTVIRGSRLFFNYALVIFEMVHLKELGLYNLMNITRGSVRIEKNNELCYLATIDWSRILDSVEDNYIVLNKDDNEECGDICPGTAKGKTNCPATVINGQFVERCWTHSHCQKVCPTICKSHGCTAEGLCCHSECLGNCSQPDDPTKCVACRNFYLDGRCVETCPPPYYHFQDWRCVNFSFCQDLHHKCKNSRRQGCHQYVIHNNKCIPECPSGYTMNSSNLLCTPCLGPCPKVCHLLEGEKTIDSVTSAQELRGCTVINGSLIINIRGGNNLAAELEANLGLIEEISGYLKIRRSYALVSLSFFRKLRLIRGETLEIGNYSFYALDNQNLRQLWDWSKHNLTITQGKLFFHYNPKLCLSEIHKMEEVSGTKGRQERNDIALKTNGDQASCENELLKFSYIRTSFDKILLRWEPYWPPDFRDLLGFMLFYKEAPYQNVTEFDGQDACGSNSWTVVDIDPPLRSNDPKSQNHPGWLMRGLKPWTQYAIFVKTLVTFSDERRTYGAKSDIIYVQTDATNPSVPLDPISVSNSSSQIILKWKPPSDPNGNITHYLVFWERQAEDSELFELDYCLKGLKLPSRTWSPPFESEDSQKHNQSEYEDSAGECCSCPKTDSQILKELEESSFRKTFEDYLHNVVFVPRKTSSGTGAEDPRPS
Chain of Insulin receptor (Homo sapiens) (P06213 763-1382 limits assumed): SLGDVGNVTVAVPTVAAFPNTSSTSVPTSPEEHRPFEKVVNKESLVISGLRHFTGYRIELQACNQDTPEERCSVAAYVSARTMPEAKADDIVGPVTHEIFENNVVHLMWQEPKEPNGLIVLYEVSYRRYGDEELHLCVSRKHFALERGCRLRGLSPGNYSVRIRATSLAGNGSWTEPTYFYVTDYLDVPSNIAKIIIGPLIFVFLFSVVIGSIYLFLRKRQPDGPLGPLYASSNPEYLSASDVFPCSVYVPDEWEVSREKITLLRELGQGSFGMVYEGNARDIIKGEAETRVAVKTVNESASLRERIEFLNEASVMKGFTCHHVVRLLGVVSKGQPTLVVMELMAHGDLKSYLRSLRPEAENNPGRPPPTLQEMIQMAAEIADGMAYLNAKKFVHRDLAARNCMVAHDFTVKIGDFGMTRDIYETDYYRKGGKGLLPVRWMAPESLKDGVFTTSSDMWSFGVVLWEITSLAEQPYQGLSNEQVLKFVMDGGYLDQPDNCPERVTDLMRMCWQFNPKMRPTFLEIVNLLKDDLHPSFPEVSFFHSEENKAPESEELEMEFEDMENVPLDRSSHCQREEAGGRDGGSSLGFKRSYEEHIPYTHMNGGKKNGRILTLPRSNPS
Chain of Tyrosine-protein kinase HCK (Homo sapiens) (P08631 2-526 limits assumed): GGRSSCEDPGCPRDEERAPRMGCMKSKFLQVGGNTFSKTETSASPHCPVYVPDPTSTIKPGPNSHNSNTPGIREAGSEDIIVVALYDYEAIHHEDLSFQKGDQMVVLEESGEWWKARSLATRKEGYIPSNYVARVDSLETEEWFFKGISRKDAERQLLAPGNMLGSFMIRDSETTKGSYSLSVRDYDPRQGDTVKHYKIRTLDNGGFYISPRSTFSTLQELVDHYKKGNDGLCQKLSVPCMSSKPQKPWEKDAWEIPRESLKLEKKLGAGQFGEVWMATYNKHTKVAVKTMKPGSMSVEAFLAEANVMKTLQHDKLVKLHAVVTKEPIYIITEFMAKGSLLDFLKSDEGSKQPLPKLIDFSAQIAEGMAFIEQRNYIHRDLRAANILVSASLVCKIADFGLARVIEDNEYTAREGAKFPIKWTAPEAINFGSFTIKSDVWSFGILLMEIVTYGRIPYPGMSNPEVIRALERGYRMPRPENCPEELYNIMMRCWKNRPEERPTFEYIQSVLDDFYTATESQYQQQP
Chain of Tyrosine-protein kinase Fyn (Homo sapiens) (P06241 2-537 limits assumed): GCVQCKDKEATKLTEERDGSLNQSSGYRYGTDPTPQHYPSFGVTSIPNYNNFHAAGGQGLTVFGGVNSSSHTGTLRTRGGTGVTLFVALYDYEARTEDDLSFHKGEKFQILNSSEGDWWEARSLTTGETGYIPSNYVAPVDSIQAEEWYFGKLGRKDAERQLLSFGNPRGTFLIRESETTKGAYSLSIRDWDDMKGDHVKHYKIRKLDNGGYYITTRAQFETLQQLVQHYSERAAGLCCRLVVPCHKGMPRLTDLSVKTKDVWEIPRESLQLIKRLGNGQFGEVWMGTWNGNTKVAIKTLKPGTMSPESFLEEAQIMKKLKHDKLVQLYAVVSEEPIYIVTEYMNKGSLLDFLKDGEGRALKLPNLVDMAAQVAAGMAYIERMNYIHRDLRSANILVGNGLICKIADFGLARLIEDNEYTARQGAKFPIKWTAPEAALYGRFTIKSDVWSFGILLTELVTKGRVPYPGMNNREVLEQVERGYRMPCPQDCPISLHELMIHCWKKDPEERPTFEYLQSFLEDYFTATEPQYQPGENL

Take `Cc1ccc(NC(=O)c2ccoc2)cc1-c1ccc(C(=O)NCC2CC2)cc1`: the inhibition (in general, the relative decrease from the control value, in per cent) turned out to be 1.16% in [1]; 4.54% in [2]; 5.55% in test [3]; 2.46% in test [4]; 1.25% in test [5]; 1.81% in [6]. For the same compound, the inhibition was 3.42% in test [7], 0.32% in test [8], 0.32% in test [9] and -0.83% in [10].
With `COC(=O)Nc1nc2ccc(Sc3ccc(NC(=O)Nc4cc(C(F)(F)F)ccc4F)cc3)cc2[nH]1`, the inhibition came to 3.27% in test [1]; 39.5% in test [2]; 14.4% in test [3]; 10.6% in test [4]; 6.91% in test [5]; 2.28% in test [6]. In addition, the inhibition in [7] was -0.75%; in test [8], 1.45%; in test [9] it was -0.55%; in [10] it was 0.19%.
As for `C/C(Nc1ccc(S(N)(=O)=O)cc1)=C1/C(=O)Nc2ccccc21`, the inhibition in test [1] was 2.57%; in test [2], -0.82%; in test [3] it was 6.24%; in test [4] it was 0.12%; in [5], 9.94%; in test [6], 2.85%. Besides, the inhibition is 12.7% in test [7], -2.56% in [8], -0.64% in [9] and -0.1% in [10].
On to `Cc1ccc(C(=O)NC(C)C)cc1-c1ccc(C(=O)NCC2CC2)cc1`, for which the inhibition in test [1] was 0.91%; in test [2] it was -3.59%; in test [3] it was -1.19%; in test [4] it was -3.27%; in [5] it was -3.34%; in [6], -1.9%. Further, the inhibition in [7] was -4.51%; in test [8], -4.15%; in [9], -4.41%; in [10] it was -1.4%.
Turning to `Fc1ccc(-c2ncn(CCCN3CCOCC3)c2-c2ccncc2)cc1`, the inhibition in [1] is -2.27%; in test [2] it was -1.42%; in [3], 2.38%; in test [4], 2.24%; in [5], -1.55%; in [6], -0.34%. Besides, the inhibition is 0.12% in [7], -0.04% in test [8], 0.12% in [9] and 0.83% in test [10].
Regarding `COc1ccc2ncn(-c3cc(O[C@H](C)c4ccccc4Cl)c(C(N)=O)s3)c2c1`, the inhibition is -3.05% in [1]; 5.34% in test [2]; 5.31% in test [3]; -6.53% in [5]; 0.89% in [6]; 3.79% in test [7]. Also, the results for the inhibition in test [8], in test [9] and in [10] were 2.92%, 3.51% and -4.15%, respectively.
Turning to `CNC(=O)c1cncc(/C=C/c2c(C)cccc2C)c1`, the inhibition in [1] is 29.6%; in [2] it was 17.2%; in test [3], 58.9%; in test [4], -3.76%; in test [5], -5.13%; in test [6], 0.95%. For the same compound, the inhibition in test [7] was 4.95%; in [8], 2.26%; in [9] it was 1.08%; in [10] it was -3.14%.
With `Clc1ccc(CNc2nccc(-c3cnn4ncccc34)n2)cc1`, the inhibition turned out to be 0.07% in test [1]; 5.97% in [2]; 5.79% in test [3]; 2.48% in [4]; 0.04% in [6]; 1.97% in test [7]. Moreover, the inhibition in test [8] stood at 2.17%; in test [9], 2.19%; in test [10], 0%.
`CCc1nccc2c1nc(-c1nonc1N)n2CC`: the inhibition in test [1] is 0.11%; in [2] it was 11.6%; in test [3], 16.3%; in test [4], -0.66%; in [5], 2.4%; in test [6], 0.64%. Also, the inhibition is 0.74% in test [7], -0.83% in test [8], -1.07% in test [9] and 0.88% in test [10].
Consider `Fc1ccc(-c2ncn(C3CCNCC3)c2-c2ccnc(Oc3ccc(Oc4ccccc4)cc3)n2)cc1`, for which the inhibition in test [1] was 5.66%; in test [2], 5.33%; in [3], 8.1%; in test [4] it was 5.31%; in test [5], 1.58%; in [6], 7.04%. Moreover, the inhibition in test [7] amounted to 3.44%; in test [8], 1.91%; in test [9], 3.32%; in [10] it was 3.37%.
Regarding `COc1cccc(-n2cnc3c(N/N=C/c4ccncc4)ncnc32)c1`, the inhibition in test [1] is 25.6%; in test [2], 0.9%; in test [3], 16.3%; in test [5], -8.19%; in test [6] it was -2.78%; in test [7] it was -4.12%. For the same compound, the inhibition is 1% in test [8], 0.57% in test [9] and -2.76% in test [10].
As for `CCc1ccc(Oc2nccc(-c3c(-c4ccc(F)cc4)ncn3C3CCNCC3)n2)cc1`, the inhibition in [1] was found to be 7.59%; in [2] it was 4.84%; in test [3] it was 8.91%; in test [4] it was 5.24%; in test [5], 3.51%; in test [6], 5.54%. For the same compound, the inhibition in [7] is 3.85%; in test [8], 2.18%; in test [9], 3.43%; in test [10], 2.08%.
As to `CN1CCN(CCCNc2nc3ccc(Oc4ccc(NC(=O)Nc5cc(C(F)(F)F)ccc5F)cc4)cc3[nH]2)CC1`, the inhibition in test [1] was -1.88%; in test [2] it was 4.66%; in test [3] it was 9.14%; in test [4], -9.82%; in test [5], -7.78%; in [6] it was -3.22%. Further, the inhibition in [8] is 1.22%; in [9], 0.55%; in [10] it was -2.06%.
As for `COc1ccc2cc(-c3c(-c4ccncc4)nc(-c4ccc([S+](C)[O-])cc4C)n3C)ccc2c1` (stereo unspecified), the inhibition is 1.8% in test [1]; -0.56% in [2]; 4.6% in test [3]; 0.87% in [4]; 1.27% in [5]; 0.15% in test [6]. The inhibition in test [7] is 2.57%; in test [8], -0.96%; in test [9], 1.18%; in test [10], 0.02%.
Regarding `O=C(Nc1ccc(Oc2ccc3[nH]c(NC(=O)c4ccccc4)nc3c2)cc1)Nc1cc(C(F)(F)F)ccc1F`, the inhibition in test [1] amounted to 21.5%; in test [2] it was 7.45%; in test [3] it was 21.8%; in test [4], 10.6%; in test [5], 7.91%; in test [6] it was 2%. For the same compound, the inhibition in test [7] was 2.26%; in test [8], 2.66%; in [9], 3.55%; in test [10], 1.11%.
